# According to PubChem BioAssay (Tox21):
# Values joined by “and” are separate entries in the source; they are usually repeats but may differ in a detail not shown here. Equal values may be shown once. Inconclusive results are not listed. A call without a number means that no potency is given here. Some compounds were tested as several samples or in several runs, with calls that do not always agree. Active and inactive are the calls of the source. Unless noted, the call rests on the fitted dose curve; in most records, active means well fitted curve in the direction sought with a large enough effect in the repeat runs; inconclusive means weak or mixed curves; inactive means no such curve, though single readings can be large; an effect the other way counts as inactive or inconclusive.
# Assays:
# [1] = qHTS assay to identify small molecule agonists of the estrogen related receptor signaling pathway with the pleiotropic PPARgamma coactivator (PGC) (AID 1224823)
# In short: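 Luminescence readout (One-Glo, 30 min RT) from PGC/ERR cell line treated 18 h at 37 C with pin-tool-delivered DMSO compound solutions; cells plated 6 h before dosing. Quantitative HTS format.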
# [2] = biological target: Luciferin 4-monooxygenase (Photinus pyralis) (UniProt P08659); assay: qHTS assay to identify small molecule inhibitors of firefly luciferase (AID 1224835); further: nearly all actives have a fitted effect of over 25% in size; further: potency means the concentration at half of the fitted maximal effect
# In short: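 Quantitative HTS format; KM concentrations of both substrates. Purified P. pyralis FLuc activity quantified from luminescence images.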
# [3] = qHTS assay to identify small molecule antagonists of the constitutive androstane receptor (CAR) signaling pathway - cell viability counter screen (AID 1224837); further: nearly all actives have a fitted effect of over 45% in size; further: potency means the concentration at half of the fitted maximal effect
# In short: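 CITCO at 50 nM final was added alongside compounds (15 concentrations) to double-stable hCAR/CYP2B6-2.2kb HepG2 cells. Following 23 hr at 37 C, cell viability was quantified by CellTiter-Fluor fluorescence intensity.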
# [4] = biological target: Nuclear receptor subfamily 1 group I member 3 (Homo sapiens) (UniProt Q14994); assay: qHTS assay to identify small molecule agonists of the constitutive androstane receptor (CAR) signaling pathway (AID 1224839); further: nearly all actives have a fitted effect of over 15% in size; further: potency means the concentration at half of the fitted maximal effect
# In short: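 Readout: firefly luciferase luminescence via ONE-Glo. System: HepG2 double-stable for hCAR and CYP2B6-2.2kb. Conditions: 15-point compound titration, PK11195 at 0.75 uM final, 24 h incubation.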
# [5] = qHTS assay to identify small molecule agonists of the estrogen related receptor signaling pathway with the pleiotropic PPARgamma coactivator (PGC) from Tox21 10K library (AID 1224842); further: nearly all actives have a fitted effect of over 15% in size
# In short: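 PGC/ERR reporter cells (NTP line) were seeded 2,000 per well, rested 6 h at 37 C/5% CO2, then pin-dosed with compounds in DMSO for 18 h at 37 C; luciferase read by One-Glo luminescence after 30 min at room temperature.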
# [6] = qHTS assay to identify small molecule agonists of H2AX (AID 1224845; active means well fitted activation curve with a large enough effect in the signal ratio in the repeat runs, not every such curve was filed as active; the % refers to the signal ratio)
# In short: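 Wild-type CHO-K1 cells plated overnight, then exposed 3 hr at 37C to compounds at 15 concentrations (0.76% DMSO). Lysed, then HTRF anti-pH2AX(S139)-cryptate/anti-H2AX-d2 detection after 24 hr at room temperature; emissions 665 and 620 nm.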
# [7] = qHTS assay to identify small molecule agonists of the hypoxia (HIF-1) signaling pathway (AID 1224846; active means well fitted activation curve with a large enough effect in the signal ratio in the repeat runs, not every such curve was filed as active; the % refers to the signal ratio)
# In short: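 ME-180 HRE-bla reporter cells; compounds in DMSO, 17 h at 37C; read-out beta-lactamase via CCF4-AM FRET.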
# [8] = qHTS assay to identify small molecule agonists of the estrogen related receptor (ERR) signaling pathway from Tox21 library (AID 1224849; calls by dose curve; further: nearly all actives have a fitted effect of over 15% in size); conditions: ERR reporter cell line, ONE-Glo luciferase, 18 h
# In short: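 Luciferase activity in ERR pathway reporter cells served as the agonist readout; exposure lasted 18 h at 37 C, with ONE-Glo detection after 30 min at room temperature.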
# [9] = qHTS RealTime-Glo MT Cell Viability Assay in HEK293 cells - 32 hour (AID 1224868); further: nearly all actives have a fitted effect of over 50% in size; further: potency means the concentration at half of the fitted maximal effect
# In short: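 Quantitative high-throughput screen of the Tox21 10K library in HEK293: cells and RealTime-Glo reagents plated together, compound added at 5 h, luminescence monitored through 40 h at 37 C.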
# [10] = qHTS RealTime-Glo MT Cell Viability Assay in HepG2 cells - 40 hour (AID 1224870); further: nearly all actives have a fitted effect of over 50% in size; further: potency means the concentration at half of the fitted maximal effect
# In short: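 HepG2 cells mixed with RealTime-Glo MT reagents (NanoLuc plus cell-permeant prosubstrate) were seeded at 600 cells/well, incubated 5 h at 37 C/5% CO2, then pinned with compounds in DMSO; nonlytic luminescence tracked viability during 40 h treatment.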
# [11] = qHTS assay to identify small molecule antagonists of the estrogen related receptor (ERR) signaling pathway from Tox21 library - cell viability counter screen (AID 1224834); further: nearly all actives have a fitted effect of over 30% in size; further: potency means the concentration at half of the fitted maximal effect
# In short: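 Counter screen run in ERR cells (2,000 cells/well): cells pre-incubated 6 h, then treated with compounds for 17.5 h at 37 C. Fluorescence was read 30 min after CellTiter-Fluor addition.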
# [12] = qHTS assay to identify small molecule agonists of the constitutive androstane receptor (CAR) signaling pathway - cell viability counter screen (AID 1224836); further: nearly all actives have a fitted effect of over 45% in size; further: potency means the concentration at half of the fitted maximal effect
# In short: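 Double-stable HepG2 hepatoma cells (hCAR plus CYP2B6-2.2kb) are treated for 23 h at 37 C with test compounds in 15-point concentration series. PK11195 at 0.75 uM final is co-added. Cell viability is quantified by CellTiter-Fluor.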
# [13] = biological target: Nuclear receptor subfamily 1 group I member 3 (Homo sapiens) (UniProt Q14994); assay: qHTS assay to identify small molecule antagonists of the constitutive androstane receptor (CAR) signaling pathway (AID 1224838); further: nearly all actives have a fitted effect of over 40% in size; further: potency means the concentration at half of the fitted maximal effect
# In short: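 Inhibition of CITCO-driven (50 nM final) CYP2B6 reporter expression is measured in HepG2 cells stably carrying hCAR. Fifteen compound concentrations are applied for 24 h at 37 C, followed by luciferase luminescence.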
# [14] = qHTS assay to identify small molecule antagonists of the estrogen related receptor signaling pathway with the pleiotropic PPARgamma coactivator (PGC) from Tox21 10K library - cell viability counter screen (AID 1224840; active means well fitted cell-killing curve with a large enough effect in the repeat runs, not every such curve was filed as active; further: nearly all actives have a fitted effect of over 40% in size; further: potency means the concentration at half of the fitted maximal effect)
# In short: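 Readout: fluorescence intensity from CellTiter-Fluor after 30 min at 37 C/5% CO2. Preceded by 17.5 h treatment of PGC/ERR cells with DMSO-dissolved compounds, added 6 h post-seeding.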
# [15] = biological target: Thyrotropin receptor (Homo sapiens) (UniProt P16473); assay: qHTS assay to identify small molecule agonists of the thyroid stimulating hormone receptor (TSHR) signaling pathway (AID 1224843; calls by dose curve; further: nearly all actives have a fitted effect of over 45% in size; further: potency means the concentration at half of the fitted maximal effect)
# In short: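 Using 15 concentrations per compound in triplicate, cAMP production was monitored in TSHR-HEK293 cells after 30 min compound incubation at RT; HTRF reagents followed, with fluorescence intensity recorded after 1 h.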
# [16] = qHTS assay to identify small molecule agonists of the hypoxia (HIF-1) signaling pathway - cell viability counter screen (AID 1224844; calls by dose curve; further: nearly all actives have a fitted effect of over 50% in size; further: potency means the concentration at half of the fitted maximal effect)
# In short: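 In this counter screen, HRE-bla ME-180 cell viability after 17 hrs of compound exposure at 37C was read by CellTiter-Glo luminescence, multiplexed with the beta-lactamase reporter measurement.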
# [17] = qHTS assay to identify small molecule agonists of H2AX - cell viability counter screen (AID 1224847; calls by dose curve; further: nearly all actives have a fitted effect of over 30% in size; further: potency means the concentration at half of the fitted maximal effect)
# In short: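 For this counter screen, overnight-attached CHO-K1 cells received test compounds (15 concentrations, 0.76% DMSO final); 3 hr later at 37C, CellTiter-Glo reagent was added and luminescence recorded after 30 min at room temperature.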
# [18] = qHTS RealTime-Glo MT Cell Viability Assay in HepG2 cells - 24 hour (AID 1224867); further: nearly all actives have a fitted effect of over 50% in size; further: potency means the concentration at half of the fitted maximal effect
# In short: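 Compound treatment began 5 h after plating HepG2 cells (600/well) with NanoLuc luciferase and prosubstrate. Plates stayed at 37 C for 40 h; luminescence was captured at six time points, 0 h through 40 h.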
# [19] = A CellTox Green Cytotoxicity Assay to monitor cytotoxicity in HEK293 cells - 0 hour (AID 1224869); further: nearly all actives have a fitted effect of over 50% in size
# In short: (§1)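 Real-time, in one plate: 600 HEK293 cells/well with dead-cell DNA dye, pinned compound after 5 h, 37 C incubation over 40 h; viable cells give no appreciable fluorescence.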
# [20] = A CellTox Green Cytotoxicity Assay to monitor cytotoxicity in HEK293 cells - 40 hour (AID 1224871); further: nearly all actives have a fitted effect of over 45% in size; further: potency means the concentration at half of the fitted maximal effect
# In short: as §1
# Nuclear receptor subfamily 1 group I member 3 (Homo sapiens), sequence (Q14994 whole entry, looked up): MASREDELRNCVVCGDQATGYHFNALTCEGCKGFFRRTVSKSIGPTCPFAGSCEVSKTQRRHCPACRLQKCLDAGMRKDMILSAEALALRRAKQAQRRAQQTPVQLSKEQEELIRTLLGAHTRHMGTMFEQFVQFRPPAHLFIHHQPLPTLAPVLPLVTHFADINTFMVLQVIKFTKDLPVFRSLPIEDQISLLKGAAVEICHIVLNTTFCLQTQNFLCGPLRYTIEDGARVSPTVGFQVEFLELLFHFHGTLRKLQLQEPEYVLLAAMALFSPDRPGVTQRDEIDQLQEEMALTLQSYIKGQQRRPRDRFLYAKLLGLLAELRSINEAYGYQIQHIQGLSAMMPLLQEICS
# Thyrotropin receptor (Homo sapiens), sequence (P16473 whole entry, looked up): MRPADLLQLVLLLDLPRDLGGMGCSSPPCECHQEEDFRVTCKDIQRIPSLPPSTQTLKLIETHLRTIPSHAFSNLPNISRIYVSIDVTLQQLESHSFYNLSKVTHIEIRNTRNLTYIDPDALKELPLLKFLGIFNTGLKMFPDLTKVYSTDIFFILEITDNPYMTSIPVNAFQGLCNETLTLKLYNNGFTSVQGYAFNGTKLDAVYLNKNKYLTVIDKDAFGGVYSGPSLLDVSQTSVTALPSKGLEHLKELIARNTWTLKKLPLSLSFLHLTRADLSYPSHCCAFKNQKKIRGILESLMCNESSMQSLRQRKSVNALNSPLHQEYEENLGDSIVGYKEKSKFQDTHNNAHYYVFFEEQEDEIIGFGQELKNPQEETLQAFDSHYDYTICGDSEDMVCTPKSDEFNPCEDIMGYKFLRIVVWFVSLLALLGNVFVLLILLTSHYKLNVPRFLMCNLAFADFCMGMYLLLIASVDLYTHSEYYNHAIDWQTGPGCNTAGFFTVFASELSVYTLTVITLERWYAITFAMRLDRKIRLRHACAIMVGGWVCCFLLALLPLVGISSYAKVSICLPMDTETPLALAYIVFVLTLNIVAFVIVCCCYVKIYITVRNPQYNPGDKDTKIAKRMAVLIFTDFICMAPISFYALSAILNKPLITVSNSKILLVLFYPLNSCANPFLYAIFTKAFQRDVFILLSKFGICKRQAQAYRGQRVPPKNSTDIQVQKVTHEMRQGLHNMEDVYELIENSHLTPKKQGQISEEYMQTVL
# Luciferin 4-monooxygenase (Photinus pyralis), sequence (P08659 whole entry, looked up): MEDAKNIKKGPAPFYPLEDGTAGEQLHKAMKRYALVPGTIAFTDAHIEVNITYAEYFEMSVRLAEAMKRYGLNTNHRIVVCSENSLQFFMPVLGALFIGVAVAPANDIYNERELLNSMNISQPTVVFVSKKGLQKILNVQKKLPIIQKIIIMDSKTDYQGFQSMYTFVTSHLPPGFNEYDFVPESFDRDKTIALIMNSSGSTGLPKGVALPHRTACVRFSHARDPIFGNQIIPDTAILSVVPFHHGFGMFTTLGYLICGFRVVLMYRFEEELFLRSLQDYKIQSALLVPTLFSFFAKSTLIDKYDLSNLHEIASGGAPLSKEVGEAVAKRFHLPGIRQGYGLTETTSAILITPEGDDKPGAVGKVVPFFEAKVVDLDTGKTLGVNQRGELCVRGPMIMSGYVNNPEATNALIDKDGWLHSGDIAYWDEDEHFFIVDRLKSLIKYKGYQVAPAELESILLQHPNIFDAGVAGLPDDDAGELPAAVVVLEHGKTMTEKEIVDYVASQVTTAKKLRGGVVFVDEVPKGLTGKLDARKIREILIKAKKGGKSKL
smiles,measurement,setting,value
C1=CC2C3C=CC(C3)C2C1 (centres undefined),outcome,[1],inactive
same,Potency,[2],inactive
same,Potency,[3],inactive
same,Potency,[4],inactive
same,Potency,[5],inactive
same,Potency,[6],inactive
same,outcome,[7],inactive
same,"activity change, positive = activation",[8]; at 92.4 µM (top of the series),-1.35% (inactive)
same,Potency,[9],inactive
same,Potency,[10],inactive
O=C(O)c1ccccc1,Potency,[11],inactive
same,Potency,[2],inactive
same,Potency,[12],inactive
same,Potency,[3],inactive
same,Potency,[13],inactive
same,Potency,[4],inactive
same,Potency,[14],inactive
same,Potency,[15],inactive
same,Potency,[16],inactive
same,Potency,[6],inactive
same,Potency,[17],inactive
same,Potency,[18],inactive
same,Potency,[9],inactive
same,Potency,[19],inactive
same,Potency,[10],inactive
same,Potency,[20],inactive
O=c1[nH]cnc2c1ncn2[C@H]1CC[C@@H](CO)O1,Potency,[11],inactive
same,Potency,[2],inactive
same,Potency,[12],inactive
same,Potency,[3],inactive
same,Potency,[13],inactive
same,Potency,[4],inactive
same,Potency,[5],inactive
same,Potency,[15],inactive
same,Potency,[16],inactive
same,Potency,[6],inactive
same,Potency,[17],inactive
same,"activity change, positive = activation",[8]; at 42.5 µM (top of the series),4.94% (inactive)
same,"activity change, positive = activation",[8]; at 92.4 µM (top of the series),7.43% (inactive) and 1.63% (inactive)
same,Potency,[18],inactive
same,Potency,[9],inactive
same,Potency,[19],inactive
same,Potency,[10],inactive
same,Potency,[20],inactive
O=C(O)CC(O)C(=O)O (centres undefined),Potency,[11],inactive
same,Potency,[2],inactive
same,Potency,[12],inactive
same,Potency,[3],inactive
same,Potency,[13],inactive
same,Potency,[4],inactive
same,Potency,[15],inactive
same,Potency,[16],inactive
same,Potency,[6],inactive
same,Potency,[17],inactive
same,Potency,[9],inactive
same,Potency,[19],inactive
same,Potency,[10],inactive
same,Potency,[20],inactive
CCCCOC(=O)c1ccc(O)cc1,Potency,[11],inactive
same,Potency,[2],80.7 µM (active) and 63.3 µM (active) and inactive
same,Potency,[12],inactive
same,Potency,[3],inactive
same,Potency,[13],inactive
same,Potency,[4],55.1 µM (active) and 30.6 µM (active) and inactive
same,Potency,[14],inactive
same,Potency,[15],inactive
same,Potency,[16],inactive
same,Potency,[6],inactive
same,Potency,[17],inactive
same,Potency,[18],inactive
same,Potency,[9],24.8 µM (active)
same,Potency,[19],inactive
same,Potency,[10],inactive
same,Potency,[20],49.6 µM (active) and inactive
Cc1ncc([N+](=O)[O-])n1CCO,Potency,[11],inactive
same,Potency,[2],inactive
same,Potency,[12],inactive
same,Potency,[3],inactive
same,Potency,[13],inactive
same,Potency,[4],inactive
same,Potency,[5],inactive
same,Potency,[15],inactive
same,Potency,[16],inactive
same,Potency,[6],inactive
same,Potency,[17],inactive
same,"activity change, positive = activation",[8]; at 42.5 µM (top of the series),4.15% (inactive)
same,"activity change, positive = activation",[8]; at 92.4 µM (top of the series),5.04% (inactive) and 2.17% (inactive)
same,Potency,[18],inactive
same,Potency,[9],inactive
same,Potency,[19],inactive
same,Potency,[10],inactive
same,Potency,[20],inactive
CCCc1cc(=O)[nH]c(=S)[nH]1,Potency,[11],inactive
same,Potency,[2],inactive
same,Potency,[12],inactive
same,Potency,[3],inactive
same,Potency,[13],inactive
same,Potency,[4],inactive
same,Potency,[15],inactive
same,Potency,[16],inactive
same,Potency,[6],inactive
same,Potency,[17],inactive
same,Potency,[18],inactive
same,Potency,[9],inactive
same,Potency,[19],inactive
same,Potency,[10],inactive
same,Potency,[20],inactive
CC(C)C(=O)Nc1ccc([N+](=O)[O-])c(C(F)(F)F)c1,outcome,[1],inactive
same,Potency,[2],inactive
same,Potency,[12],inactive
same,Potency,[3],inactive
same,Potency,[13],inactive
same,Potency,[4],inactive
same,Potency,[5],inactive
same,Potency,[15],inactive
same,Potency,[16],inactive
same,Potency,[6],inactive
same,Potency,[17],104 µM (active) and inactive
same,"activity change, positive = activation",[8]; at 42.5 µM (top of the series),-30.7% (inactive)
same,"activity change, positive = activation",[8]; at 92.4 µM (top of the series),-65.7% (inactive) and -58.2% (inactive)
same,Potency,[18],inactive
same,Potency,[9],12.6 µM (active) and 19.5 µM (active) and 9.52 µM (active)
same,Potency,[19],inactive
same,Potency,[10],inactive
same,Potency,[20],inactive
Cn1c(=O)c2c(ncn2C)n(C)c1=O,outcome,[1],inactive
same,Potency,[11],55.1 µM (active) and inactive
same,Potency,[13],inactive
same,Potency,[4],inactive
same,Potency,[5],inactive
same,Potency,[16],inactive
same,Potency,[6],inactive
same,Potency,[17],inactive
same,"activity change, positive = activation",[8]; at 42.5 µM (top of the series),0.592% (inactive)
same,"activity change, positive = activation",[8]; at 92.4 µM (top of the series),-33.2% (inactive) and 0.518% (inactive)
same,Potency,[18],inactive
same,Potency,[9],inactive
same,Potency,[19],inactive
same,Potency,[10],inactive
same,Potency,[20],inactive
Cc1ncc([N+](=O)[O-])n1C,Potency,[11],inactive
same,Potency,[2],inactive
same,Potency,[12],inactive
same,Potency,[3],inactive
same,Potency,[13],inactive
same,Potency,[4],inactive
same,Potency,[14],inactive
same,Potency,[5],inactive
same,Potency,[15],inactive
same,Potency,[16],inactive
same,Potency,[6],inactive
same,Potency,[17],inactive
same,"activity change, positive = activation",[8]; at 42.5 µM (top of the series),5.13% (inactive)
same,"activity change, positive = activation",[8]; at 92.4 µM (top of the series),5.9% (inactive) and -0.499% (inactive)
same,Potency,[9],inactive
same,Potency,[19],inactive
same,Potency,[10],inactive
same,Potency,[20],inactive
CCCCCCCCCCCC[N+](C)(C)Cc1ccccc1,Potency,[11],60 µM (active) and 66.4 µM (active) and 23.7 µM (active)
same,Potency,[2],inactive
same,Potency,[12],47.6 µM (active) and 59.2 µM (active) and 29.8 µM (active)
same,Potency,[3],47.6 µM (active) and 23.7 µM (active)
same,Potency,[13],83.6 µM (active) and 29.8 µM (active)
same,Potency,[4],inactive
same,Potency,[14],60 µM (active) and 41.9 µM (active)
same,Potency,[15],30 µM (active) and 37.4 µM (active)
same,Potency,[16],53.9 µM (active)
same,Potency,[6],inactive
same,Potency,[17],98.8 µM (active) and 110 µM (active) and 49.2 µM (active)
same,Potency,[18],12.1 µM (active) and 21.2 µM (active) and 8.49 µM (active)
same,Potency,[9],3.4 µM (active) and 2.99 µM (active) and 2.13 µM (active)
same,Potency,[19],inactive
same,Potency,[10],8.54 µM (active) and 16.8 µM (active) and 6.74 µM (active)
same,Potency,[20],42.8 µM (active) and 47.4 µM (active) and 23.9 µM (active)
